Test results taken from PubChem BioAssay (NCI).
Several values for one entry are separate records, joined by “and”; a condition that tells them apart may be missing. Equal values may be shown once. Compounds without any hit were thinned out: in the full panel of roughly 83,000, 20% have a hit.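 48-hour exposure, single concentration, 96-well plates; percent growth endpoint where 0 means no net growth. Active: below 10.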 Unmarked numbers belong to inactive results. Activity calls are given as the source filed them.

Test system: MDA-MB-468 breast
Test: NCI-60 one-dose screen, 48 h (100 = growth as untreated, 0 = no growth, -100 = all killed)
Conditions: 10 µM unless noted

Compound	growth
CN1CCN(c2ccc([N+](=O)[O-])c3no[n+]([O-])c23)CC1	-70.3% (active)
Cc1c(O)c(CN(CCCl)CCCl)cc(CN(CCCl)CCCl)c1O	84.4%
COc1ccc2c(c1)c(-c1nc(-c3c[nH]c4ncccc34)cs1)cn2CCN1CCOCC1	0.314% (active)
CCCC(C)C1(CC)C(=O)NC(=O)N(C)C1=O (stereo not given)	94.2%
NC(Cc1ccc(O)cc1)C(=O)N/N=C/c1ccc(N(CCCl)CCCl)cc1 (stereo not given)	19.7%
C[C@]12CC[C@H](O)C[C@@H]1CC[C@@H]1[C@@H]2CC[C@]2(C)OC(=O)CC[C@@H]12	106%
COc1ccc(/C=C\[N+](=O)[O-])cc1OC	53.6% and 11.6%
CCC(C)/C=C(C)/C=C/C(=O)c1c(O)c(-c2ccc(O)cc2)c[nH]c1=O (stereo not given)	30.3%
CCCCCCCCCCCC1CCCC(C)N1 (stereo not given)	73.3%
O[C@H](CN1CC1)[C@@H](O)CN1CC1	9.35% (active)
